Among all 350,000 compounds or so, about 7,000 (2%) were called active. Cut-off read from the data, not from the text of the source: active = activation above about 40%; inconclusive = no clear call, values can overlap the other calls; inactive = below that. The full list was thinned out, with actives kept by preference.
Assay: raisers of Bmi1 knock-in reporter signal – mouse ES cells, Bmi1 luciferase knock-in, single point, esBAF inhibitor project, primary screen (AID 602393);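 note: 0% = median of the plate's neutral control wells and 100% = double that signal; a rise in the Bmi1 reporter signal indicates esBAF inhibition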
Conditions: 24 h, at 12.5 µM, hits give high values, 100% = twice the neutral-well signal
With `CCOC(=O)C1(C)CCCN(C(=O)c2cccc(Cl)c2)C1` (stereo not drawn) the reporter increase was -1.3% (inactive). In the case of `CO[C@H]1CN(C)C(=O)c2cc(NS(=O)(=O)CC(F)(F)F)ccc2OC[C@@H](C)N(Cc2nccs2)C[C@@H]1C`, the reporter increase is reported as -3.43% (inactive). In the case of `O=C(NCCNc1ccc([N+](=O)[O-])cc1Cl)c1ccccc1F`, the reporter increase is reported as 7.96% (inactive). In the case of `O=C(COC(=O)c1ccccc1)c1ccc2c(c1)OCCO2`, the reporter increase is reported as 1.23% (inactive). For `Cc1cccc(N=Nc2c(O)[nH]c3ccc(F)cc23)c1`, the reporter increase was 72.6% (active). For `CCS(=O)(=O)n1nc(-c2ccccc2)nc1SCc1ccccc1`, the reporter increase was 45.9% (active). With `CO[C@H]1CN(C)C(=O)c2cc(NC(=O)Nc3cccc(F)c3)ccc2OC[C@@H](C)N(C)C[C@@H]1C` the reporter increase was 1.05% (inactive). For `COc1cccc(-c2cnc3c(c2)C(=O)N([C@@H](C)CO)C[C@@H](C)[C@H](CN(C)C(=O)CN(C)C)O3)c1`, the reporter increase was 4.59% (inactive). With `Cc1cccc(C(=O)Nc2ccc(Oc3cnccn3)cc2)c1` the reporter increase was 45% (active). For `O=C(NC1CCC1)[C@H]1[C@H](CO)[C@H]2Cn3c(ccc(-c4ccccc4)c3=O)[C@@H]1N2Cc1cocn1`, the reporter increase was 12.8% (inactive). With `Brc1ccccc1/C=N/Nc1nc2ccccc2o1` the reporter increase was 66.2% (active). For `O=C(N[C@H]1CC[C@@H](CCNC(=O)C2CCC2)O[C@@H]1CO)c1ccncc1`, the reporter increase was -1.2% (inactive). With `Cc1ccc(CN(C)C[C@H]2OCc3cn(nn3)CCCC(=O)N([C@@H](C)CO)C[C@H]2C)cc1` the reporter increase was 3.63% (inactive). In the case of `COc1cc2ccccc2cc1C(=O)Nc1ccc(S(=O)(=O)Nc2cc(C)on2)cc1`, the reporter increase is reported as 5.76% (inactive). With `O=C(NNC(=O)c1cc2c(s1)CCCC2)c1ccccc1` the reporter increase was 40.9% (active). For `O=C(NCCCn1ccnc1)c1cc(-c2ccccc2)on1`, the reporter increase was 47.2% (active). For `CCCNC(=O)[C@@H]1[C@@H](CO)[C@@H]2Cn3c(ccc(C4=CCCCC4)c3=O)[C@H]1N2CCC`, the reporter increase was 2.73% (inactive). With `COc1cccc(/C=N\Nc2nncc(-c3ccccc3)n2)c1` the reporter increase was 4.67% (inactive). With `CNC(=O)C[C@H]1CC[C@H]2[C@@H](COc3ccc(NC(=O)c4cccc(OC)c4)cc3C(=O)N2C)O1` the reporter increase was 4.25% (inactive). For `O=C(c1ccco1)N1CCN(c2cccc(Cl)c2)CC1`, the reporter increase was 45.4% (active). With `Cn1c(=NC(=O)c2ccco2)sc2cccc(F)c21` the reporter increase was 29% (inactive). In the case of `CN1C(=O)c2cc(NC(=O)c3ccccc3)ccc2OC[C@@H]2O[C@@H](CC(=O)NC3CCCC3)CC[C@H]21`, the reporter increase is reported as -4.47% (inactive). In the case of `CC(C)NC(=O)N[C@@H]1CC[C@H](CCn2cc(-c3ccccc3)nn2)O[C@H]1CO`, the reporter increase is reported as 1.66% (inactive). In the case of `Cc1noc(C)c1NC(=O)N(C)C[C@@H]1OCCCC[C@H](C)Oc2ccc(NC(=O)CCC(F)(F)F)cc2C(=O)N([C@@H](C)CO)C[C@@H]1C`, the reporter increase is reported as -15% (inactive). With `C[C@H]1CN([C@@H](C)CO)S(=O)(=O)c2ccc(-c3cncnc3)cc2O[C@H]1CN(C)Cc1ccncc1` the reporter increase was 0.176% (inactive). For `NS(=O)(=O)c1ccc2nc(NC(=O)C3=COCCO3)sc2c1`, the reporter increase was -2.59% (inactive). For `Cc1ccc(S(=O)(=O)Nc2ccc3c(c2)C(=O)N([C@H](C)CO)C[C@@H](C)[C@H](CN(C)C(=O)Nc2ccc(C(F)(F)F)cc2)OCCCC[C@H](C)O3)cc1`, the reporter increase was -0.527% (inactive). For `O=C(c1ccncc1)N1C[C@H]2[C@@H](c3ccccc31)[C@H](CO)N2Cc1ccc(F)cc1`, the reporter increase was -3.53% (inactive). For `CCc1cccc(C)c1NC(=O)COC(=O)CC1CCCC1`, the reporter increase was 2.51% (inactive). In the case of `Cn1cnc(S(=O)(=O)N2C[C@H](O)COC[C@@H]3O[C@H](CC(=O)NC4Cc5ccccc5C4)CC[C@H]32)c1`, the reporter increase is reported as 1.23% (inactive). In the case of `Cc1c(C(=O)NCCN2CCOCC2)sc2nc(-c3ccc(F)cc3)cn12`, the reporter increase is reported as 2.29% (inactive). With `Cc1ccccc1OCC(=O)Nc1nnc(S(=O)(=O)N2CCCC2)s1` the reporter increase was 1.57% (inactive). With `CCOC(=O)c1c(C)oc(C)c(C(=O)OCC)c1=O` the reporter increase was -9.85% (inactive). For `C[C@@H]1CN([C@H](C)CO)S(=O)(=O)c2ccc(-c3cncnc3)cc2O[C@@H]1CN(C)Cc1ccccn1`, the reporter increase was -3.4% (inactive). In the case of `CCOC(=O)C1(Cc2ccccc2C)CCCN(C(=O)c2ccc(COC)o2)C1` (stereo not drawn), the reporter increase is reported as 52.7% (active). With `COc1ccc(C2=Nc3ccccc3NC(=O)C2N(C(=O)c2cc3ccccc3[nH]2)c2ccccc2)cc1` (stereo not drawn) the reporter increase was 47.8% (active). In the case of `COC(=O)C1CCN(C(=O)c2cc(=O)[nH]c3ccccc23)CC1`, the reporter increase is reported as -0.707% (inactive). With `COc1cccc(C(=O)Nc2ccc3c(c2)C(=O)N(C)[C@@H]2CC[C@H](CC(=O)NCCCN4CCOCC4)O[C@H]2CO3)c1` the reporter increase was 6.81% (inactive). In the case of `Cc1noc(C)c1S(=O)(=O)Nc1ccc2c(c1)CC(=O)N([C@@H](C)CO)C[C@@H](C)[C@H](CN(C)S(=O)(=O)c1cccs1)O2`, the reporter increase is reported as -4.75% (inactive). With `C[C@@H]1CN([C@H](C)CO)C(=O)Cc2cc(NC(=O)CCCN(C)C)ccc2O[C@H]1CN(C)CC1CCCCC1` the reporter increase was -2.32% (inactive). With `C=CCc1c(C)nc2cc(-c3ccccc3)[nH]n2c1=O` the reporter increase was 34.3% (inactive). For `CCC(=O)N1CCCCN2[C@H](C1)[C@@H](c1ccc(C#CCOC)cc1)[C@@H]2CO`, the reporter increase was 3.27% (inactive). With `CC(=O)N1[C@@H]2Cn3c(ccc(C4=CCCC4)c3=O)[C@H]1[C@@H](C(=O)NC1CCC1)[C@@H]2CO` the reporter increase was 1.06% (inactive). With `O=C(Nc1cccnc1Cl)c1cc(-c2ccccc2O)on1` the reporter increase was 65% (active). For `COC(=O)COc1cccc2c(=O)n(CC(=O)NCCc3ccc(OC)c(OC)c3)ccc12`, the reporter increase was 8.15% (inactive). With `COCC#Cc1cnc2c(c1)C(=O)N([C@@H](C)CO)C[C@@H](C)[C@@H](CN(C)C(=O)c1cccnc1)O2` the reporter increase was 3.33% (inactive). In the case of `CN(c1cccc(NC(=O)Nc2ccc(Cl)cc2)c1)S(C)(=O)=O`, the reporter increase is reported as 50.6% (active). In the case of `C/C=C/c1ccc([C@@H]2[C@H](CO)N(C(C)=O)[C@H]2CN(CC)C(=O)CN(C)C)cc1`, the reporter increase is reported as -4.39% (inactive). With `O=C(c1cccnc1)N1C[C@@H]2[C@H](c3ccccc31)[C@@H](CO)N2C(=O)Nc1ccc(F)cc1` the reporter increase was 1.17% (inactive). For `COc1ccc2nc(NC(=O)c3ccc(Br)s3)sc2c1`, the reporter increase was 71.6% (active). For `NNC(=O)C1CCCn2c1nc1sc3c(c1c2=O)CCCC3` (stereo not drawn), the reporter increase was 2.26% (inactive). For `O=C(NC[C@@H]1N[C@@H](CO)[C@H]1c1ccc(-c2cccnc2)cc1)c1cccc(F)c1`, the reporter increase was 5.54% (inactive). In the case of `O=C(C[C@H]1CC[C@H]2[C@@H](COC[C@@H](O)CN2CCC(F)(F)F)O1)NCc1ccc2c(c1)OCO2`, the reporter increase is reported as -0.0255% (inactive).
